The record followed here is PubChem BioAssay AID651567 (National Center for Advancing Translational Sciences (NCATS), 2012).

The campaign covered roughly 1,200 compounds. About 10 (0.8%) were called active. A call without a number means that no potency is given here. Inconclusive results (about 4%) are left out. Calls follow the shape of the dose curve; as a rule, active = well fitted inhibition curve with a large enough effect; inconclusive = small, poorly fitted or top-dose-only effect; inactive = no such curve, though single readings can be large or run the other way. The sample as a whole holds a higher share of actives than the screen did.
Potency is read from the fitted curve at half-maximal effect.

The nature of the test: qHTS Assay to Find Inhibitors of Chronic Active B-Cell Receptor Signaling: Hit Validation in OCI-Ly3 Assay. Conditions: OCI-Ly3 IkB-luciferase reporter, Chroma-Glo luminescence, 4 h; series mostly up to 46.1 µM. From the text: Diffuse large B-cell lymphoma (DLBCL) is the most common category of non-Hodgkin lymphoma, with ~20,000 new cases per year in the United States. DLBCL should be regarded as a collection of different neoplasms. Microarray gene expression analysis has defined two principal types of DLBCL, named for their similarity to normal B cell stages or activation states: a germinal center B-cell (GCB) type, and an activated B-cell (ABC) type. In ABC-DLBCL, a constitutive high-level activity of the NF-kappaB family of transcription factors has been observed (1) and NF-kappaB target genes are more highly expressed in ABC primary tumors than in GCB tumors. Functional studies have shown a constitutive high-level activity of the IkappaB (inhibitor of kappa-B) kinase (IKK) complex. […] Further analysis of DLBCL primary tumors for NF-kappaB target gene expression imply that although CARD11 is required for constitutive IKK activity in all ABC-DLBCL lines, mutations in CARD11 may be the root cause of IKK activation only in lines or tumors with such mutations. In other words, CARD11 mutations may explain NF-kappaB activation in only 10% of ABC-DLBCL cases. […] This process has been termed 'chronic active BCR signaling' (CABS). The goal of this screen is to find small-molecule inhibitors of the CABS pathway found in ABC-DLBCL lines using a cell-based assay that measures IkappaBalpa stability, which has already been extensively validated in the OCI-Ly3 line (PubChem AID:445; REF: 4). […] Hits from the primary screen were tested in this selectivity secondary assay. NIH Molecular Libraries Probe Production Network [MLPCN] NIH Chemical Genomics Center [NCGC] MLPCN Grant: R03 DA031086 PI Name: Dr. R. Eric Davis
Cells were seeded in 1536-well plates at 5000 cells/3ul in IMDM medium containing 0.5% FBS, w/o phenol red, L-glutamine, 25 mM HEPES, 3 mg/ml sodium bicarbonate. After centrifugation for 1 min. at 1000 rpm, 23 nl of compounds or DMSO were delivered to each well using a pin tool. Then 1ul 80ng/ml doxycycline was dispensed into white solid 1536-well plates and the plates were incubated at 37C/5% C02 in a cell incubator for 4 hrs. Then 4 ul Chroma-Glo luminescent substrate mix (Promega) was added to each well. The plate was incubated at R.T. for 10-15 min. The plates were measured on a ViewLux plate reader for green luminescence (540/20 nm filter) and red luminescence (618/8 nm filter). The green and red luminescent signals were corrected for red and green luminescence filter overlap using previously determined filter calibration constants (determined using the procedure outlined in the Promega Technical Manual). The %Activity was determined from the ratio of corrected green/red luminescent values. Green luminescent and ratio %Activity was determined by normalizing to the difference in signal between basal cells (0% Activity) and cells incubated with 10 uM of the proteasome inhibitor MG-132 (100% Activity). Red luminescent %Activity was normalized to the difference between red luminesence in basal cells (0%Activity) and zero luminescence (-100% Activity). Concentration-response curves were fitted to the signals arising from the green luminescence (I-kappa-B-alpha-luciferase fusion; IkB-luc) and the red luminescence (unfused luciferase; luc) as well as the calculated ratio. The concentration-effect curves were then classified based on curve quality (r2), response magnitude and degree of measured activity. Compounds were then categorized based on their concentration-response curves for all three datasets (Ikb-luc, luc and ratio).
For orientation: In qHTS, concentration-response curves come from the screen itself.
As for `CC(C)N1C(=O)/C(=C\c2nc3ccccc3c(=O)[nH]2)c2ccccc21`, the Potency result was “inactive”.
The same measure for `Cc1cc(Cl)n2c(nc3cc(F)c(F)cc32)c1C#N`: “inactive”.
In the case of `CCOC(=O)c1ccc(-c2c(-c3cc(OC)c(OC)c(OC)c3)noc2C)cc1F`, the Potency entry was “inactive”.
The same measure for `COc1ccc(/C=C/C(=O)c2cc(F)ccc2OC(=O)c2ccc(OC)c(OC)c2)cc1OC`: “inactive”; for `COc1ccc(C(=O)/C=C/c2ccc(O)cc2)c2c1CC(O)C(C)(C)O2` (centres undefined): “inactive”.
The same measure for `CCOC(=O)C1=C(O)c2ccccc2C(=O)/C1=C\c1ccc(CC)cc1`: “inactive”.
The same measure for `Cc1cc(C)c(C#N)c(SCc2c(F)cccc2[N+](=O)[O-])n1`: “inactive”.
With `O=C(/C=C/c1ccccc1)c1ccc(NC2=NCCCS2)cc1`, the Potency entry was “inactive”.
The same measure for `COc1ccc(C)cc1Nc1cc(C)nc2ncnn12`: “inactive”; for `COc1ccc(/C=N/Nc2nccnc2Cl)c(OC)c1`: “inactive”.
The same measure for `COCCn1nnnc1C(C(C)C)N(Cc1ccccc1)Cc1cc2cc(OC)ccc2[nH]c1=O` (centres undefined): “inactive”; for `Cc1ccc(NC(=S)N/N=C/c2c(Cl)cccc2Cl)c(C)c1`: “inactive”.
Take `COC(=O)C1C(O)=C(C=Nc2ccccc2)C(=O)CC1(C)C` (centres undefined): the Potency entry is “inactive”.
`CCCSc1nc(C)c(C(C)=O)cc1C#N`: the Potency result is “inactive”.
The same measure for `CCCN1C(=O)C(=O)c2cc(Cl)ccc21`: “inactive”.
The same measure for `COc1ccc2[nH]c3c(c2c1)CCN1C(=O)C(CC(=O)NCC24CC5CC(CC(C5)C2)C4)C[C@H](C(=O)N2CCCCC2)[C@@]31C` (some centres undefined): “inactive”; for `CCO[C@H]1OC(C(=O)NCc2nc3ccccc3[nH]2)=C[C@@H](C2CC2)[C@@H]1CCCO`: “inactive”; for `COc1cc(C(=O)Nc2nc(C)c(Cc3ccc4c(c3)OCO4)s2)cc(OC)c1OC`: “inactive”.
The same measure for `CC1=CC(C)(C)N2C(=O)C(=O)c3cc(OC(=O)c4ccco4)cc1c32`: “inactive”; for `O=C(CSc1cccc[n+]1[O-])c1cc(Cl)ccc1Cl`: “inactive”; for `CNc1nc(-c2ccc(OC)cc2)c(-c2ccc(OC)cc2)s1`: “inactive”.
With `CN(C)c1ccc(-c2nn3c(-c4ccccc4Cl)nnc3s2)cc1`, the Potency entry is “inactive”.
The same measure for `Clc1cncc(Cl)c1N/N=C/c1ccncc1`: “inactive”; for `Cc1c(CCC(=O)N[C@@H](CCCNC(N)=O)C(=O)O)c(=O)oc2cc3oc4c(c3cc12)CCCC4`: “inactive”; for `NC(=S)N/N=C1\CC(c2ccc3c(c2)OCCCO3)Oc2ccc(F)cc21` (centres undefined): “inactive”.
The same measure for `COc1cc(C2Nc3ccccc3C(=O)N2c2ccc(Cl)cc2)c(Cl)cc1OCC(=O)O` (centres undefined): “inactive”.
The same measure for `CN(CC(=O)O/N=C(\N)c1ccccn1)S(=O)(=O)c1cc(Cl)ccc1Cl`: “inactive”; for `Cc1ccc(/C=C/C(=O)c2nc3ccccc3[nH]2)cc1`: “inactive”; for `COc1ccccc1NC(=O)N1CCC(c2nc3cc(C)c(C)cc3[nH]2)CC1`: “inactive”.
In the case of `COc1cc(C(=O)N2CCN(c3cc(Cl)ccc3Cl)CC2)cc(OC)c1OC`, the Potency entry was “inactive”.
The same measure for `CCOC(=O)COc1cccc2c(=O)n(CC(=O)NCc3ccc(F)cc3)ccc12`: “inactive”.
With `Oc1ccccc1/C=N/Nc1ccnc(SCc2ccccc2)n1`, the Potency result is “inactive”.
Regarding `Cc1nnc2sc(-c3csc4c3CCCC4)nn12`, the Potency result was “inactive”.
The same measure for `CC[C@]12c3[nH]c4cc(CCC(=O)N(C)C)ccc4c3CCN1C(=O)[C@@H](CC(=O)NC(C)(C)C)C[C@@H]2C(=O)N1CCN(C(=O)c2ccco2)CC1`: “inactive”; for `Cc1cc(C)c2nc3sc(C(=O)N4CCOCC4)c(N)c3cc2c1`: “inactive”.
As for `CCOC(=O)c1c(C)sc2c1N(C(C)=O)c1cc(Cl)ccc1S2`, the Potency entry is “inactive”.
The same measure for `Cc1ccc(NC(=O)c2ccco2)c([N+](=O)[O-])c1`: “inactive”.
The same measure for `Cc1c(C(=O)OCC(C)C)[nH]c2c1C(=O)CC(c1cccs1)C2` (centres undefined): “inactive”.
The same measure for `O=[N+]([O-])c1cccnc1SCc1c(F)cccc1Cl`: “inactive”; for `CC(=O)Nc1cc(N=Cc2ccc(O)cc2O)c(Cl)cc1Cl`: 14.6 µM (active).
Consider `Cc1ccc(/C=N/NC(=O)c2n[nH]c3c2CCCC3)cc1`, for which the Potency result is “inactive”.
The same measure for `COc1cc(/C=C\C(=O)OCn2nnc3ccccc3c2=O)cc(OC)c1OC`: “inactive”; for `O=C1OCC2=C1C(c1ccc(F)cc1)c1cc3c(cc1N2)OCO3` (centres undefined): “inactive”; for `Cc1ccc(O)c(N=Nc2nccs2)c1`: 16.4 µM (active).
As to `Cn1c(O)c(N=NC(=S)Nc2ccccc2F)c2cc(S(=O)(=O)N3CCOCC3)ccc21`, the Potency was 3.66 µM (active).
Consider `CCOc1cc(/C=C2\CN(C)C/C(=C\c3ccc(O)c(OCC)c3)C2=O)ccc1O`, for which the Potency entry was “inactive”.
The same measure for `Nc1nc(SCc2nc(-c3ccccc3)no2)[nH]c(=O)c1-c1ccccc1`: “inactive”; for `Cc1cc2nc(/C=C/c3cccnc3)[nH]c2cc1C`: “inactive”.
The same measure for `Cc1cccc(NC(=O)c2ccc(C(=O)Nc3cccc(C)c3)nc2)c1`: “inactive”; for `COC(=O)Nc1nc(-c2ccccc2)c(C(=O)c2ccc(Cl)cc2)s1`: “inactive”; for `CCOc1c(Br)cc(CNc2ccc3c(c2)OCCO3)cc1OC`: “inactive”.
The same measure for `Cc1ccc2c(c1)C(=O)C(=O)N2CCOc1ccccc1`: “inactive”; for `COc1ccc(CCNC(=O)Cn2c(=O)cnc3ccccc32)cc1`: “inactive”; for `Oc1cccc(/C=N/Nc2ccc(Cl)nn2)c1O`: 20.6 µM (active).
